“And” between values parts separate entries of the source, which are not always exact repeats. Identical values can stand only once. Screen size: about 5,500 compounds; about 2,000 (36%) were called active. About 18% were inconclusive and are not listed. No stated cut-off is given here; in the data, active means normalized growth mostly below about 0.91 (no sharp cut-off); inconclusive means no clear call, values can overlap the other calls; inactive means mostly above about 0.92. Some of the results follow.
Experiment: chemical genetic growth profiling, strain panel (AID 1159580);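 further: tested at 20 µM; growth read once vehicle control cultures reached saturation at 30 °C; 1 = growth at the plate median or of vehicle wells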
Conditions: S. cerevisiae deletion strains, growth OD

Measured: normalized growth

CCS(=O)(=O)CCn1c([N+](=O)[O-])cnc1C
inactive: locus YAL013W, strain DEP1, stronger effect = lower value 1.03 | locus YAL021C, strain ccr4, stronger effect = lower value 0.999 | locus YAL026C, strain drs2, stronger effect = lower value 0.995 | locus YAL030W, strain snc1, stronger effect = lower value 1.01 | locus YBL061C, strain skt5, stronger effect = lower value 1.01 | locus YBR009C, strain hhf1, stronger effect = lower value 0.962 | locus YBR021W, strain FUR4, stronger effect = lower value 1.01 | locus YBR023C, strain chs3, stronger effect = lower value 0.998 | locus YBR171W, strain sec66, stronger effect = lower value 1 | locus YBR229C, strain ROT2, stronger effect = lower value 1.01 | locus YBR231C, strain swc5, stronger effect = lower value 1 | locus YBR279W, strain paf1, stronger effect = lower value 0.985 | locus YCL011C, strain gbp2, stronger effect = lower value 1 | locus YCL016C, strain dcc1, stronger effect = lower value 1.02 | locus YCL029C, strain bik1, stronger effect = lower value 1.01 | locus YCL061C, strain MRC1, stronger effect = lower value 1.01 | locus YCL069W, strain vba3, stronger effect = lower value 0.974 | locus YCR088W, strain abp1, stronger effect = lower value 0.986 | locus YDL005C, strain med2, stronger effect = lower value 1.01 | locus YDL035C, strain GPR1, stronger effect = lower value 1.04 | locus YDL040C, strain nat1, stronger effect = lower value 0.995 | locus YDL074C, strain BRE1, stronger effect = lower value 1.06 | locus YDL101C, strain DUN1, stronger effect = lower value 1.01 | locus YDL134C, strain PPH21, stronger effect = lower value 1 | locus YDL185W, strain tfp1, stronger effect = lower value 1.02 | locus YDL192W, strain arf1, stronger effect = lower value 1.01 | locus YDR001C, strain nth1, stronger effect = lower value 0.991 | locus YDR069C, strain doa4, stronger effect = lower value 0.977 | locus YDR101C, strain arx1, stronger effect = lower value 1.01 | locus YDR137W, strain rgp1, stronger effect = lower value 0.957 | locus YDR150W, strain NUM1, stronger effect = lower value 1.02 | locus YDR159W, strain sac3, stronger effect = lower value 0.965 | locus YDR162C, strain NBP2, stronger effect = lower value 1.02 | locus YDR195W, strain ref2 0.952 | locus YDR297W, strain sur2, stronger effect = lower value 1 | locus YDR318W, strain mcm21, stronger effect = lower value 1.04 | locus YDR334W, strain swr1, stronger effect = lower value 0.966 | locus YDR335W, strain msn5, stronger effect = lower value 0.993 | locus YDR388W, stronger effect = lower value 1.01 | locus YDR392W, strain spt3, stronger effect = lower value 1.02 | locus YDR502C, strain sam2, stronger effect = lower value 1.01 | locus YEL003W, strain gim4, stronger effect = lower value 0.995 | locus YEL037C, strain rad23, stronger effect = lower value 0.981 | locus YEL061C, strain CIN8 (second series), stronger effect = lower value 0.998 | locus YEL061C, strain CIN8, stronger effect = lower value 1.01 | locus YER015W, strain faa2, stronger effect = lower value 1 | locus YER016W, strain bim1, stronger effect = lower value 1.01 | locus YER110C, stronger effect = lower value 1.02 | locus YER111C, strain swi4, stronger effect = lower value 1.02 | locus YER155C, strain BEM2 (second series), stronger effect = lower value 0.99 | locus YER155C, strain BEM2, stronger effect = lower value 0.996 | locus YER167W, strain BCK2, stronger effect = lower value 1.05 | locus YFR010W, strain ubp6, stronger effect = lower value 0.967 | locus YGL078C, strain dbp3, stronger effect = lower value 1 | locus YGL086W, strain mad1, stronger effect = lower value 1.05 | locus YGL167C, strain pmr1, stronger effect = lower value 0.994 | locus YGL173C, strain kem1, stronger effect = lower value 1.02 | locus YGL227W, strain vid30, stronger effect = lower value 1 | locus YGL240W, strain doc1, stronger effect = lower value 0.977 | locus YGL248W, strain PDE1, stronger effect = lower value 1 | locus YGL253W, strain hxk2, stronger effect = lower value 0.997 | locus YGR078C, strain PAC10, stronger effect = lower value 1.03 | locus YGR135W, strain pre9, stronger effect = lower value 1.01 | locus YGR229C, strain SMI1, stronger effect = lower value 1.02 | locus YGR252W, strain gcn5, stronger effect = lower value 1.01 | locus YHR013C, strain ard1, stronger effect = lower value 1.04 | locus YHR027C, strain rpn1, stronger effect = lower value 1.01 | locus YHR030C, strain SLT2, stronger effect = lower value 1.01 and 0.981 | locus YHR079C, strain IRE1 (second series), stronger effect = lower value 1.02 | locus YHR079C, strain IRE1, stronger effect = lower value 0.957 | locus YHR094C, strain hxt1, stronger effect = lower value 1.01 | locus YHR129C, strain ARP1, stronger effect = lower value 1.01 | locus YHR142W, strain chs7, stronger effect = lower value 1.01 | locus YHR200W, strain rpn10, stronger effect = lower value 1.02 | locus YIL066C, strain RNR3, stronger effect = lower value 1.02 | locus YIL073C, strain SPO22, stronger effect = lower value 1.1 | locus YIL125W, strain kgd1, stronger effect = lower value 1.01 | locus YIR030C, strain dcg1, stronger effect = lower value 1.01 | locus YJL092W, strain hpr5, stronger effect = lower value 1 | locus YJL095W, strain BCK1 (second series), stronger effect = lower value 0.989 | locus YJL095W, strain BCK1, stronger effect = lower value 1.02 and 0.959 | locus YJL115W, strain asf1, stronger effect = lower value 0.98 | locus YJL129C, strain trk1, stronger effect = lower value 1 | locus YJL134W, strain LCB3, stronger effect = lower value 1.01 | locus YJL154C, strain vps35, stronger effect = lower value 0.984 | locus YJL164C, strain tpk1, stronger effect = lower value 1 | locus YJL166W, strain qcr8, stronger effect = lower value 0.996 | locus YJL168C, strain set2, stronger effect = lower value 1.01 | locus YJL187C, strain SWE1 (second series), stronger effect = lower value 1.01 | locus YJR043C, strain POL32, stronger effect = lower value 1.08 | locus YJR066W, strain TOR1, stronger effect = lower value 0.945

From PubChem BioAssay AID1159580 (chemical genetic matrix, 2015)
